# Compound activity deposited in PubChem by The Scripps Research Institute Molecular Screening Center.
# LYPLA2 counter = blocks human lysophospholipase 2, a PME1 counter-screen. recombinant LYPLA2, FP-Rh probe fluorescence polarization. inhibition, % at 5.9 µM. hit rate 0.38% among 320,000;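 active = inhibition above the screen-wide mean plus 3 SD, limit set per campaign, cut at about 26% in these data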;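 note: 0% = LYPLA2 with DMSO and 100% = wells lacking LYPLA2 enzyme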
# pPAFAH FP inh = pPAFAH (human) enzyme inhibition | Q13093 | recombinant pPAFAH, FP-rhodamine probe fluorescence polarization | inhibition, % at 3.39 µM | hit rate 1.5% among 330,000 | AID 463082;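 active = inhibition above the mean inhibition across the screen plus 3 SD, cut at about 25% in these data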;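 note: inhibitors block binding of the rhodamine activity-based probe so polarization drops; 0% = enzyme with DMSO and 100% = wells lacking pPAFAH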
# LYPLA1 counter = counter-screen for PME1 inhibitors: inhibitors of human LYPLA1. recombinant LYPLA1, FP-Rh probe fluorescence polarization. inhibition, % at 5.9 µM. hit rate 0.16% among 320,000;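 active = inhibition above the mean of all tested compounds plus 3 SD, set per campaign, cut at about 14% in these data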;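 note: inhibitors block serine hydrolase probe labeling of LYPLA1 so polarization falls; 0% = enzyme with DMSO and 100% = wells lacking LYPLA1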
# Target sequence (O75608 whole entry, looked up): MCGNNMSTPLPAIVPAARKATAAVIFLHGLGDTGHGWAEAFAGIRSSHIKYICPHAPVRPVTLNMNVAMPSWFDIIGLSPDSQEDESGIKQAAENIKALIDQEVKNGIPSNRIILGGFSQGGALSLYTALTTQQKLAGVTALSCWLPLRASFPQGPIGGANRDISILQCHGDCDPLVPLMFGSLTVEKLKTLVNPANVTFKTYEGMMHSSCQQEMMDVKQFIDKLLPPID
# PAFAH1B3 FP inh = PAFAH1B3 (human) inhibition; inhibition, % at 3.39 µM; recombinant PAFAH1B3, FP-rhodamine probe, fluorescence polarization; hit rate 0.28% among 340,000;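 active = inhibition above the screen-wide average of all tested compounds plus 3 SD, cut at about 25% in these data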;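 note: 0% = enzyme with DMSO only and 100% = wells lacking PAFAH1B3 protein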
# Target sequence (Q15102 whole entry, looked up): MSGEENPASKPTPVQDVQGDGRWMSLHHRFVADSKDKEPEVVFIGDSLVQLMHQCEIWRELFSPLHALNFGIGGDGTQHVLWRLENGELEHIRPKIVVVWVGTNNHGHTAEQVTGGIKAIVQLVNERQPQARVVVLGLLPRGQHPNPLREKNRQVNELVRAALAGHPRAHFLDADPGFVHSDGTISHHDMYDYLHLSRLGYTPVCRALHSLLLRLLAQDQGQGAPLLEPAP
# PAFAH2 inh = inhibitors of human PAFAH2. Q99487. recombinant PAFAH2, FP-rhodamine activity probe, fluorescence polarization. inhibition, % at 3.39 µM. hit rate 0.99% among 340,000;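 active = inhibition above the mean over all tested compounds plus 3 SD, cut at about 30% in these data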;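 note: inhibitors block probe labeling of enzyme so polarization drops; 0% = enzyme with DMSO and 100% = wells lacking PAFAH2 protein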
# PAFAH1B2 inh = inhibitors of human PAFAH1B2; AID 492953; recombinant PAFAH1B2, FP-rhodamine activity probe, fluorescence polarization; hit rate 1.2% among 340,000; inhibition, % at 3.39 µM;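 active = inhibition above the mean of all tested compounds plus 3 SD, cut at about 24% in these data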;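 note: 0% = enzyme with DMSO and 100% = wells lacking PAFAH1B2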
# PAFAH2 confirm = confirmation of human PAFAH2 inhibitors; inhibition, % at 3.39 µM; AID 493030; shares compounds with PAFAH2 inh; recombinant PAFAH2, FP-rhodamine activity probe, fluorescence polarization; hit rate 65% among 2,300;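 active = mean inhibition over three repeats above a set limit taken from the earlier primary screen, cut at about 30% in these data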;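 note: inhibitor blocks binding of rhodamine activity probe so polarization falls; 0% = enzyme with DMSO and 100% = wells lacking PAFAH2 protein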
# The depositor's hits bear a star; · = no result shown. Hits are enriched below; roughly 2.9% of the tested compounds scored in any of these assays.
SMILES,LYPLA2 counter,pPAFAH FP inh,LYPLA1 counter,PAFAH1B3 FP inh,PAFAH2 inh,PAFAH1B2 inh,PAFAH2 confirm
CC1CCCC(C)N1/N=C/c1ccc(N(C)C)cc1 (stereo unspecified),3,-1,-1,5,38*,2,4
CCOCCOC(=O)NCCCCCCNC(=O)OCCOCC,15,3,3,9,60*,1,47*
O=C(ON=C1CCSCC1)c1ccccc1,4,8,-1,5,78*,1,76*
Cc1ccsc1C(=O)OCC(=O)NCc1ccccc1,·,8,·,8,34*,0,23
COc1ccc(S(=O)(=O)N(C)C[C@H]2Oc3ccc(NC(=O)Nc4ccccc4)cc3C(=O)N([C@H](C)CO)C[C@@H]2C)cc1,·,5,·,0,-4,-3,·
O=C(COC(=O)c1ccc(Cl)cc1)NC1CCCCCC1,-4,9,-3,4,78*,4,79*
CN(C(=O)COC(=O)c1ccc2c(c1)OCO2)C1CCCCC1,·,5,·,9,67*,9,67*
CC(CCc1ccccc1)NC(=O)COC(=O)c1ccc(NC(=O)CC#N)cc1 (stereo unspecified),-3,-17,-16,-1,54*,3,51*
Cc1cccc(C(=O)OCC(=O)NC(C)CCc2ccccc2)c1 (stereo unspecified),1,7,0,3,46*,0,31*
Cc1noc(C)c1COc1ccc(C(=O)OCC(=O)OC(C)(C)C)cc1,6,9,1,8,32*,1,29
Cc1cccc(NS(=O)(=O)c2coc(C(N)=O)c2)c1C,0,5,3,2,-10,-5,·
Cc1ccc(CC(=O)N2CCN(c3ccc([N+](=O)[O-])cc3)CC2)cc1,17,3,3,6,2,-1,·
N/C(Cc1ccc(Cl)cc1)=N\OC(=O)c1ccccc1,1,2,2,3,83*,8,76*
Cc1ccc(NC(=O)COC(=O)c2ccnn2C)cc1,-6,7,-5,3,28,0,·
Cn1ccc(C(=O)OCC(=O)Nc2ccccc2)n1,·,·,·,7,73*,1,78*
C/C=C/C(=O)OCC(=O)Nc1cccc(Br)c1,1,5,-3,2,82*,1,73*
CCOc1ccccc1NC(=O)COC(=O)c1ccccc1SCC(=O)N1CCCC1,-1,5,-4,3,7,0,·
Cc1ccc(C2=NCCNC2=O)c(C)c1,-2,5,-3,13,1,1,·
O=C(COC(=O)c1ccc(Cl)nc1)Nc1ccc2c(c1)CCC2,·,-2,·,10,42*,-8,32*
CC(NC(=O)COC(=O)c1ccccc1O)C1CC2CCC1C2 (stereo unspecified),·,8,·,6,24,13,·
COc1cc(/C=C/C(=O)OCC(=O)N2CCCc3ccccc32)ccc1OCC#N,-4,2,-1,0,40*,-3,19
Cc1ccc(S(=O)(=O)N2CCCCC2)cc1NC(=O)COC(=O)Cc1c(F)cccc1Cl,-1,6,-7,2,3,1,·
CCc1ccccc1OCCCN1CCCC1,1,-2,0,6,1,4,·
COc1ccc(C(=O)OCC(=O)NC2CCCC2)cc1OC,1,6,0,5,76*,2,80*
CCC(C)c1c(NS(=O)(=O)c2ccc(C)cc2)o[nH]c1=O (stereo unspecified),·,·,·,4,-5,4,·
SMILES,LYPLA2 counter,pPAFAH FP inh,LYPLA1 counter,PAFAH1B3 FP inh,PAFAH2 inh,PAFAH1B2 inh,PAFAH2 confirm
Cc1ccc(C(=O)OCC(=O)NC2CCCC2)cc1C,-6,17,-4,9,87*,4,82*
COc1ccc(C(=O)NC(=S)N2CCN(c3ccc([N+](=O)[O-])cc3)CC2)cc1,5,8,-1,0,-2,4,·
COc1ccccc1CNC(=O)COC(=O)c1c(C)nn(-c2ccccc2)c1Cl,9,1,1,-5,7,-5,·
COCCn1c(SCc2nc3sc(C(=O)OC)c(C)c3c(=O)[nH]2)nc2ccccc21,-5,3,2,12,4,2,·
COc1cc([C@@H]2CC=C(C(=O)O)[C@H](c3ccc(Cl)cc3)N2S(=O)(=O)c2ccc(C)cc2)cc(OC)c1OC,2,-1,0,13,-13,-2,·
CCc1ccccc1NC(=O)Cn1nnc(C(=O)NCc2cccs2)c1N,2,2,4,5,-1,4,·
O=C(CCc1ccccc1)Nc1ccccc1C(=O)NCc1ccco1,7,5,3,5,30*,2,30*
O=C(COC(=O)/C=C/c1ccc(Cl)cc1)Nc1ccccc1,-4,3,0,8,73*,2,72*
O=C(NNC(=O)c1cc(Cl)ccc1O)c1cccs1,6,8,-3,9,77*,5,73*
CCC(C)NC(=O)COC(=O)c1cc([N+](=O)[O-])ccc1Sc1nc(C)cs1 (stereo unspecified),9,-4,2,-4,-4,4,·
COc1ccc(C(=O)OCC(=O)c2ccccc2)cc1S(=O)(=O)N1CCOCC1,9,-1,1,2,52*,1,40*
O=C(COC(=O)c1ccc(O)cc1)Nc1cc(S(=O)(=O)N2CCOCC2)ccc1Cl,1,5,1,-2,65*,3,54*
CN1C(=O)c2ccc(C(=O)NCc3ccccn3)cc2C1=O,5,0,0,2,5,0,·
O=C(COC(=O)CC1CC2CCC1C2)NCc1ccccc1 (stereo unspecified),·,22,·,14,46*,13,29
NC(=O)N/N=C1\c2ccccc2-c2c(C(N)=O)cccc21,1,-1,0,-8,7,3,·
Cc1ccc(NC(=O)COC(=O)C2=COCCO2)cc1,5,4,-1,2,47*,2,39*
COc1ccc(CCNC(=O)CCCCC(=O)NCCc2ccc(OC)c(OC)c2)cc1OC,-8,1,-3,4,0,2,·
O=C(COC(=O)c1cccs1)NCC1CCCCC1,4,5,1,4,79*,3,82*
CCCN(CC(=O)Nc1ccccc1OC)C(=O)CSc1nc(C)cc(C)n1,1,6,-1,-6,-3,-1,·
Cc1ccc(C)c(Sc2ccc(NC(=O)CCN3C(=O)NC4(CCCC4)C3=O)cc2)c1,-9,24,-10,-3,49*,4,54*
CCN(c1cccc(C)c1)S(=O)(=O)c1ccc2c(c1)NC(=O)CCS2,0,9,-4,0,48*,5,35*
Cc1ccc(-c2cc(C(=O)N/N=C/C=C/c3ccccc3)n[nH]2)s1,-59,-14,-40,-12,-14,-4,·
COC(=O)Nc1sc2c(c1C(N)=O)CCC(C)C2 (stereo unspecified),-2,-6,-2,1,-6,1,·
O=C(CCl)N(C/C=C/c1ccccc1)c1ccc2c(c1)OCCO2,9,14,5,2,6,-2,·
